Compounds with a hit are over-represented: about 3.1% of the library has one in this group of screens.
pS6 MEF inh: Acumen qHTS Assay for Inhibitors of the mTORC1 Signaling Pathway in MEF (Tsc2-/-, p53-/-) Cells: Sytravon; Tsc2-/- p53-/- MEF, phospho-rpS6 immunofluorescence/PI, 24 h; Potency, µM (highest dose often 38.3 µM), usual class: inhibitors; 0.78% of 44,000 active; AID 493208, 2011; further: nearly all actives have a fitted effect of over 50% in size
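Immunofluorescence of rpS6 phosphorylation in Tsc2-/-, p53-/- MEFs after 24 h compound exposure, normalized to propidium iodide signal. Activity is expressed as % positive cells, thresholded with 7.5 nM rapamycin.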
PMP22 txn: Cell-based coincidence reporter assay to measure PMP22 gene transcription in S16 Pmp22-F2sN cells - Primary screen; Potency, µM (top dose mostly 57.5 µM), actives largely listed as inhibitors; 2% of 43,000 active; S16 Pmp22-F2sN Schwann cells, FLuc/NLuc coincidence luminescence, 24 h; AID 1508649, 2021; active means clear falling dose curves in both reporters; inconclusive means both reporters move, but less clearly or upward; inactive means either reporter flat; the % is the NLuc reporter signal
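Schwann cells carrying the coincidence reporter were exposed to library compounds for 24 h at 37C, then lysed and read for FLuc and, after quenching, NLuc luminescence on a CCD imager.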
S16 F2sN tox: Cell viability qHTS assay in S16 Pmp22-F2sN cells; 0.48% of 43,000 active; AID 1508642, 2021; Potency, µM (titrated, usually from 57.5 µM), most hits filed as cytotoxic; S16 Pmp22-F2sN Schwann cells (luciferase reporters placed in the Pmp22 gene) viability, CellTiter-Glo, 24 h; further: nearly all actives have a fitted effect of over 65% in size
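S16 Schwann cells carrying the Pmp22-F2sN reporter, seeded in 1536-well format, were exposed to library compounds for 24 h at 37C. Viability was read as CellTiter-Glo luminescence after 15 min at room temperature.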
SKOV3 invasion: Primary qHTS assay for Inhibitors of ovarian cancer metastasis using an organotypic tumor microenvironment (TME) model; SKOV3ip1-GFP adhesion/invasion on 3D omental model, fluorescence; Potency, µM (doses to about 45.8 µM), actives largely listed as inhibitors; 0.1% of 46,000 active; further: nearly all actives have a fitted effect of over 65% in size
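A 3D layer of primary human omental fibroblasts, mesothelial cells, fibronectin and collagen I, grown 48 hr, received SKOV3ip1-GFP cells in serum-free medium plus compounds at 0.36-46 umol/L. After 2 hr RT and 16 hr 37 C, fixed adherent GFP cells were counted; normalized to DMSO and tomatine.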
p53null 32C tox: qHTS Screen for Compounds that Selectively Target Cancer Cells with p53 Mutations: Cytotoxicity of p53 Null Cells at the Permissive Temperature. 0.62% of 55,000 active. Potency, µM (top dose mostly 46.1 µM), most hits filed as cytotoxic. AID 903, 2007. H1299-neo p53 null cells, ATP luminescence, 24 h, 32C; further: nearly all actives have a fitted effect of over 55% in size
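Cells lacking p53 (H1299-neo) are plated at 600 per well and allowed to settle overnight at 37C. Test compounds (up to 46 uM) are added and held 24 hours at 32C, then ATP is quantified by luminescence.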
p53null 39C kill: qHTS Screen for Compounds that Selectively Target Cancer Cells with p53 Mutations: Cytotoxicity of p53 Null Cells at the Nonpermissive Temperature. H1299 p53-null (neo) cells, 39C, ATPlite viability, 24 h. Potency, µM (titrated, usually from 46.1 µM), hits mostly cytotoxic. 0.97% of 55,000 active. AID 904, 2007; further: nearly all actives have a fitted effect of over 50% in size
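Luminescent ATP signal reported cell survival after H1299 lines (neo, p53 null; or p53 A138V) received up to 46 uM compound and 24 hr incubation at 39C.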
NLuc sat counter: Biochemical NLuc saturation counterscreen for small molecule modulators of PMP22 gene expression - Nano-Glo assay | Potency, µM (series often up to 57.5 µM), hits mostly inhibitors | AID 1508638, 2021 | shares compounds with PMP22 txn | 4% of 690 active | Secreted NLuc enzyme (filtered S16 cell medium), Nano-Glo luminescence
NLuc Km counter: Biochemical coelenterazine-based NLuc counterscreen for small molecule modulators of PMP22 gene expression - Km assay; shares compounds with PMP22 txn; secreted NLuc enzyme, coelenterazine luminescence, Km conditions; Potency, µM (titrated, usually from 57.5 µM), usual class: inhibitors; 5% of 690 active
FLuc ctr PMP22: Biochemical FLuc counterscreen for small molecule modulators of PMP22 gene expression; shares compounds with PMP22 txn; purified P. pyralis FLuc, luminescence, 10 min; Potency, µM (series often up to 57.5 µM), hits mostly inhibitors; 690 tested, under 10 active; AID 1508640, 2021
Target sequence (P08659 whole entry, looked up): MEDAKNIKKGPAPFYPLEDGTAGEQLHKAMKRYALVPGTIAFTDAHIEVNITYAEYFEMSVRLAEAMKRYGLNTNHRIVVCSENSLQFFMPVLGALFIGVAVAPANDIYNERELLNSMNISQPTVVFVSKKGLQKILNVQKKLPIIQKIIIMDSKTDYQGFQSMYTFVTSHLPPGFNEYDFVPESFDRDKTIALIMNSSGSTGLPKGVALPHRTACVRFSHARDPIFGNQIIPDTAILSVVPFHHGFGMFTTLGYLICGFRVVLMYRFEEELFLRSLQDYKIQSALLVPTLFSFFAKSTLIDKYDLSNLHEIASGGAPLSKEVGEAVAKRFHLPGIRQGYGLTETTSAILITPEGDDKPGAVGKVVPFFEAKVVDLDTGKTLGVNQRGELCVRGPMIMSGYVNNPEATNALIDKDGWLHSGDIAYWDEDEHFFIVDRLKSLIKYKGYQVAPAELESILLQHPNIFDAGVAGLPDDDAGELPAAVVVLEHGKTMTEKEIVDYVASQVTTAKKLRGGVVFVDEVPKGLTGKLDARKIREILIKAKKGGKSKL
S16 F2sN tox cnf: Cell viability qHTS assay in S16 Pmp22-F2sN cells - Confirmatory screen; 7% of 690 active; shares compounds with PMP22 txn; S16 Schwann cells viability, CellTiter-Glo ATP luminescence, 24 h; Potency, µM (highest dose often 57.5 µM), hits mostly cytotoxic
PMP22 txn conf: Cell-based coincidence reporter assay to measure PMP22 gene transcription in S16 Pmp22-F2sN cells - Confirmatory screen; Potency, µM (titrated, usually from 57.5 µM), most hits filed as inhibitors; 22% of 690 active; AID 1508646, 2021; S16 Schwann cells Pmp22-F2sN, dual luciferase, 24 h; shares compounds with PMP22 txn; active means clear falling dose curves in both reporters; inconclusive means both reporters move, but less clearly or upward; inactive means either reporter flat; the % is the FLuc reporter signal
PMP22 prot conf: Cell-based HiBiT reporter assay to measure PMP22 protein expression in S16 Pmp22-HiBiT cells - Confirmatory screen; shares compounds with PMP22 txn; S16 Schwann cells Pmp22-HiBiT, luminescence, 48 h; Potency, µM (doses to about 27.9 µM), actives largely listed as inhibitors; 95 tested, under 10 active; AID 1508647, 2021
Target sequence (P25094 whole entry, looked up): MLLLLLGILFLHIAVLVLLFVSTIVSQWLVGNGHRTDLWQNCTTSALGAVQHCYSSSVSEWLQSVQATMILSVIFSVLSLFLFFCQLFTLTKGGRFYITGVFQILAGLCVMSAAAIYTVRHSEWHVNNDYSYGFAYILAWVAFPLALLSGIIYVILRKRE
Each line names hits and unclear results; the compound was inactive in the other large screens (follow-up assays come after a bar, where shown). Unless noted, the call rests on the fitted dose curve; in most records, active means well fitted curve in the direction sought with a large enough effect; inconclusive means small, poorly fitted or top-dose-only effect, or another doubt; inactive means no such curve, though single readings can be large; an effect the other way counts as inactive or inconclusive.

COc1cc(OC)c(OC)cc1CN1CCc2nc(N3CCN(c4ccccc4F)CC3)ncc2C1	PMP22 txn inconclusive | NLuc sat counter inactive | NLuc Km counter inactive | FLuc ctr PMP22 inactive | S16 F2sN tox cnf inactive | PMP22 txn conf inconclusive
Fc1ccc(Nc2c3c(nc4ccccc24)CCC3)cc1	PMP22 txn 14µM, p53null 39C kill inconclusive | NLuc sat counter inconclusive | NLuc Km counter inactive | FLuc ctr PMP22 inactive | S16 F2sN tox cnf inactive | PMP22 txn conf 18µM
COc1ccc(NC(=O)c2c(NCc3ccc(C)o3)sc3c2CCCCC3)c(OC)c1	pS6 MEF inh inconclusive, PMP22 txn 14µM | NLuc sat counter inconclusive | NLuc Km counter inconclusive | FLuc ctr PMP22 inactive | S16 F2sN tox cnf inactive | PMP22 txn conf inconclusive
CCc1ccc(Nc2nc3c(S(=O)(=O)c4ccc(C)cc4)nnn3c3ccsc23)cc1	PMP22 txn 5.8µM | NLuc sat counter inactive | NLuc Km counter inconclusive | FLuc ctr PMP22 inactive | S16 F2sN tox cnf inconclusive | PMP22 txn conf inactive
CCC(=O)Oc1ccc(/C=C(\C#N)c2nc3ccccc3[nH]2)cc1OC	PMP22 txn inconclusive, p53null 39C kill inconclusive
O=C(Nc1nc2c(F)cc(F)cc2s1)c1ccc2c(c1)OCCO2	PMP22 txn inconclusive
COc1ccc(N(CC(=O)Nc2cc(Cl)ccc2C)S(=O)(=O)c2c(C)noc2C)cc1	PMP22 txn 14µM | NLuc sat counter inactive | NLuc Km counter inconclusive | FLuc ctr PMP22 inactive | S16 F2sN tox cnf inactive | PMP22 txn conf inconclusive | PMP22 prot conf inconclusive
CCc1ccc(Nc2nc3c(S(=O)(=O)c4cccc(Cl)c4)nnn3c3ccsc23)cc1	PMP22 txn inconclusive
COc1ccc(Cn2c(SCC(N)=O)nc3c(sc4ccccc43)c2=O)cc1	PMP22 txn 12µM, S16 F2sN tox inconclusive | NLuc sat counter inactive | NLuc Km counter inactive | FLuc ctr PMP22 inactive | S16 F2sN tox cnf 27µM | PMP22 txn conf inconclusive
O=C(O)c1ccc(Nc2ncc3c(n2)-c2ccc(Cl)cc2C(c2c(F)cccc2F)=NC3)cc1	none (no result: pS6 MEF inh, PMP22 txn, S16 F2sN tox, p53null 32C tox, p53null 39C kill)
COc1cc(F)c(C(C)C)cc1-c1ccc(C(F)(F)F)cc1CN1C(=O)O[C@H](c2cc(C(F)(F)F)cc(C(F)(F)F)c2)[C@@H]1C	none (no result: pS6 MEF inh, PMP22 txn, S16 F2sN tox, p53null 32C tox, p53null 39C kill)
COc1cc2c(cc1OC)C(COc1ccc3c(C)cc(=O)oc3c1)N(C(=O)c1ccc(C)cc1)CC2 (centres undefined)	PMP22 txn inconclusive, S16 F2sN tox inconclusive | NLuc sat counter inactive | NLuc Km counter inactive | FLuc ctr PMP22 inactive | S16 F2sN tox cnf inactive | PMP22 txn conf inconclusive
CC1(C)O[C@@H]2C[C@H]3[C@@H]4CCC5=CC(=O)C=C[C@]5(C)[C@@H]4[C@@H](O)C[C@]3(C)[C@]2(C(=O)CO)O1	none (no result: pS6 MEF inh, PMP22 txn, S16 F2sN tox, p53null 32C tox, p53null 39C kill)
COc1cccc2c(NCc3ccccc3)nc(-n3c(N)nc4ccccc43)nc12	none (no result: pS6 MEF inh, PMP22 txn, S16 F2sN tox, p53null 32C tox, p53null 39C kill)
Cc1cccc(NC(=O)CSc2ccc(-c3ccccn3)nn2)c1	pS6 MEF inh inconclusive, PMP22 txn inconclusive, SKOV3 invasion inconclusive, p53null 39C kill inconclusive
Cc1ccc2nc(-c3ccc(O)cc3)c(Nc3ccc(Cl)cc3)n2c1	p53null 39C kill inconclusive
O=C(COc1ccccc1)N(Cc1cccnc1)c1nc2ccc(F)cc2s1	none
COc1cc([C@H]2Oc3cc([C@H]4Oc5cc(O)cc(O)c5C(=O)[C@H]4O)ccc3O[C@H]2CO)ccc1O	none (no result: pS6 MEF inh, PMP22 txn, S16 F2sN tox, p53null 32C tox, p53null 39C kill)
Cc1ccc(CNC(=O)Cn2c(=O)n(Cc3ccccc3)c(=O)c3sc4ccccc4c32)cc1	PMP22 txn 13µM | NLuc sat counter inactive | NLuc Km counter inactive | FLuc ctr PMP22 inactive | S16 F2sN tox cnf inactive | PMP22 txn conf 19µM
COc1ccccc1N1CCN(c2ncnc3c2cnn3-c2cc(Cl)ccc2C)CC1	PMP22 txn 8.4µM, S16 F2sN tox inconclusive, p53null 32C tox inconclusive | NLuc sat counter inconclusive | NLuc Km counter inconclusive | FLuc ctr PMP22 inactive | S16 F2sN tox cnf inconclusive | PMP22 txn conf inconclusive
COc1ccc(C(=O)Nc2cc(C(C)C)c(O)c(S(=O)(=O)c3ccc(Cl)cc3)c2C)cc1	none
O=C(COc1ccccc1)Nc1ccc2nc(SCC(=O)N3CCc4ccccc43)sc2c1	PMP22 txn inconclusive
COc1ccc(CNC(=O)c2ccc3c(c2)N=C(C)c2c(C)ccc(C)c2S3)cc1	PMP22 txn inconclusive
COc1ccc2c(c1)-c1nc(NC(=O)c3cc(Cl)ccc3OC)sc1CC2	PMP22 txn 17µM | NLuc sat counter inactive | NLuc Km counter inactive | FLuc ctr PMP22 inactive | S16 F2sN tox cnf inconclusive | PMP22 txn conf inconclusive

Assay outcomes: PubChem BioAssay, National Center for Advancing Translational Sciences (NCATS)
